# Test results reported in PubChem BioAssay (EPA / NIEHS).
# Several values for one entry are separate records, joined by “and”; a condition that tells them apart may be missing. Equal entries are not always repeated. Results filed as inconclusive are left out. Activity calls are given as the source filed them. How the source made its calls, unless noted: active means hit-call score of the fitted dose curve at least 0.9, where 1 is the maximum; inconclusive means response in the unintended direction; inactive means score below 0.9.
# Key:
# [1] = target: mouse Peroxisome Proliferator-activated Receptor gamma (PPARg), Pparg (gene 19016) (UniProt P37238); assay: ATG_mPPARg_XSP2: Attagene TRANS-FACTORIAL Multi-Species (XSP2) HepG2 Assay for mouse Peroxisome Proliferator-activated Receptor gamma (PPARg) (AID 2283830);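 further: hits are gains in reporter mRNA above DMSO so AC50 marks activation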
# Sequence of mouse Peroxisome Proliferator-activated Receptor gamma (PPARg), Pparg (gene 19016) (P37238 whole entry, looked up, the tested form may be a part): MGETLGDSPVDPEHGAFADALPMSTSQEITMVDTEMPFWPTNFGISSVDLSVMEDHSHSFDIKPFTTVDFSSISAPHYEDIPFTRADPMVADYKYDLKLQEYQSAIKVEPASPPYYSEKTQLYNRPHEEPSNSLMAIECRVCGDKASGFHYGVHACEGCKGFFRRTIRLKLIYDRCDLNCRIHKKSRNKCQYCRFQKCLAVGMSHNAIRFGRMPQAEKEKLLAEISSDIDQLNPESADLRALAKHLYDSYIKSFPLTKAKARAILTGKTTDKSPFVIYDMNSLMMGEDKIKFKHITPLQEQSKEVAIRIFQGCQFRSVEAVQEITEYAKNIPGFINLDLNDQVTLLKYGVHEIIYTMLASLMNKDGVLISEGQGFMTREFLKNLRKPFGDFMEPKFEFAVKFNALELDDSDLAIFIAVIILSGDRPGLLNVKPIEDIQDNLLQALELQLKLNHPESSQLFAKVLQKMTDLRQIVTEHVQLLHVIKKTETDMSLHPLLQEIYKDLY
# Outline: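 HepG2 cells transiently transfected with GAL4-UAS reporter units for chimeric NR-Gal4 proteins including mouse PPARg, exposed 24 h; medium contained 3 nM 6-alpha-fluorotestosterone and 1.5 nM norgestrel. Reporter mRNA quantified by RT-PCR, HpaI digestion and capillary electrophoresis, vs DMSO.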
# [2] = target: Nuclear receptor subfamily 1 group I member 2 (Mus musculus) (UniProt O54915); assay: ATG_mPXR_XSP2: Attagene TRANS-FACTORIAL Multi-Species (XSP1) HepG2 Assay for mouse Pregnane X Receptor (PXR) (AID 2283831)
# Sequence of Nuclear receptor subfamily 1 group I member 2 (Mus musculus) (O54915 whole entry, looked up, the tested form may be a part): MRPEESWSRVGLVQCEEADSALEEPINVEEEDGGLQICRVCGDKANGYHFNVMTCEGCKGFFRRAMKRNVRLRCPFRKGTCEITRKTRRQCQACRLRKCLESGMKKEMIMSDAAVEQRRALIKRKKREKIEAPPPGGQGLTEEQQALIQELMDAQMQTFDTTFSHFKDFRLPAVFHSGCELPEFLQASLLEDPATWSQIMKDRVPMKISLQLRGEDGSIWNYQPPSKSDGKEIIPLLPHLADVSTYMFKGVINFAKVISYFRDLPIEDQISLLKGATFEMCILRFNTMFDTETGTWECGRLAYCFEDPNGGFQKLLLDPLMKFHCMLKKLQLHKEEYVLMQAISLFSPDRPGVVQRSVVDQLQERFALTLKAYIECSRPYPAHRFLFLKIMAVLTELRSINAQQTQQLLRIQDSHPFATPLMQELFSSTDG
# Outline: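 Human liver HepG2 cells expressing exogenous receptor-GAL4 chimeras were exposed to test chemicals for 24 h. Induction of reporter mRNA was scored as gain of fluorescence signal over DMSO controls.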
# [3] = test system: zebrafish Peroxisome Proliferator-activated Receptor gamma (PPARg), gene 557037; assay: ATG_zfPPARg_XSP2: Attagene TRANS-FACTORIAL Multi-Species (XSP2) HepG2 Assay for zebrafish Peroxisome Proliferator-activated Receptor gamma (PPARg) (AID 2283833);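 further: reporter mRNA from a zebrafish PPARg GAL4 chimera measured by RT-PCR and capillary electrophoresis; actives increase reporter signal over DMSO so AC50 reflects activation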
# Outline: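 Cell-based transactivation of a chimeric zebrafish PPARg-GAL4 receptor was assessed in transiently transfected HepG2 cells after 24 h of treatment. Reporter mRNA induction, detected fluorescently after RT-PCR, was analysed in the positive direction against DMSO.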
# [4] = target: zebrafish Thyroid Hormone Receptor beta (TRb), thrb (gene 30607) (UniProt Q9PVE4); assay: ATG_zfTRb_XSP2: Attagene TRANS-FACTORIAL Multi-Species (XSP1) HepG2 Assay for zebrafish Thyroid Hormone Receptor beta (TRb) (AID 2283836)
# Sequence of zebrafish Thyroid Hormone Receptor beta (TRb), thrb (gene 30607) (Q9PVE4 whole entry, looked up, the tested form may be a part): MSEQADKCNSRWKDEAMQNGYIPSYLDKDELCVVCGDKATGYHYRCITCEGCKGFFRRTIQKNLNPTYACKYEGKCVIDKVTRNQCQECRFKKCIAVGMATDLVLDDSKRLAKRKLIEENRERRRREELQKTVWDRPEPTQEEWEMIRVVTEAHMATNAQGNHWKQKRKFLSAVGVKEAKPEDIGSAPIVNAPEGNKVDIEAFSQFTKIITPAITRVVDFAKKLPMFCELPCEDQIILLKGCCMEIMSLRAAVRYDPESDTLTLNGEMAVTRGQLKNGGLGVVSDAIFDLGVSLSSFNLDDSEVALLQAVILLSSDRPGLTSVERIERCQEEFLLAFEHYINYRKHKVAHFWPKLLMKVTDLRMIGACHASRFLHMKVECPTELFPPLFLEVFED
# Outline: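 Human liver HepG2, transient MRTU transfection (NR-Gal4 chimeras, GAL4-UAS reporters); 24 h compound exposure; total RNA → oligo(dT) RT → PCR → 6-FAM label → HpaI cut → CE fluorescence. DMSO = negative control/baseline.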
# [5] = ATG_XTT_Cytotoxicity_XSP2: Cytotoxicity Assessment in the Attagene TRANS-FACTORIAL Multi-Species (XSP2) HepG2 Assay (AID 2283837)
# Outline: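 HepG2 cells, transiently transfected with multiple reporter constructs, exposed to chemical for 24 h. Cell number assessed with XTT fluorescence read-out; loss of signal fitted relative to DMSO.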
# [6] = target: human Thyroid hormone Receptor alpha (TRa), THRA (gene 7067) (UniProt P10827); assay: ATG_hTRa_XSP2: Attagene TRANS-FACTORIAL Multi-Species (XSP2) HepG2 Assay for human Thyroid hormone Receptor alpha (TRa) (AID 2283838)
# Sequence of human Thyroid hormone Receptor alpha (TRa), THRA (gene 7067) (P10827 whole entry, looked up, the tested form may be a part): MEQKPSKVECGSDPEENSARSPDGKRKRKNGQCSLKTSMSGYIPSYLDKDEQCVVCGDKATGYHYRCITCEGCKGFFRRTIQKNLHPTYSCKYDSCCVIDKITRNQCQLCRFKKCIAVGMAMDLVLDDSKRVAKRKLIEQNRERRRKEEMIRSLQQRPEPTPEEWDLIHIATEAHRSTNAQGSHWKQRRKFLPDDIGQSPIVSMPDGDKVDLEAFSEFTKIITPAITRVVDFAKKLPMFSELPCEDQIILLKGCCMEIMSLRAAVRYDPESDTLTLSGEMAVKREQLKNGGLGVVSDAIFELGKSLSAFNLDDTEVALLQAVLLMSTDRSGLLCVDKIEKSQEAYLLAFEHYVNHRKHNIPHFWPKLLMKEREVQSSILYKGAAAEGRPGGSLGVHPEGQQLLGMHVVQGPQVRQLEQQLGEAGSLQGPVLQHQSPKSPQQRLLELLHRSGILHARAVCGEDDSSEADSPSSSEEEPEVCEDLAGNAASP
# Outline: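 HepG2 cells were transiently transfected with GAL4-UAS reporter units for chimeric human TRa-Gal4 and dosed for 24 hours, with 3 nM 6-alpha-fluorotestosterone and 1.5 nM norgestrel present. Reporter mRNA was quantified by RT-PCR, FAM labelling and capillary electrophoresis, with gain of signal fitted versus DMSO.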
# [7] = target: human Thyroid hormone Receptor beta (TRb), THRB (gene 7068) (UniProt P10828); assay: ATG_hTRb_XSP2: Attagene TRANS-FACTORIAL Multi-Species (XSP2) HepG2 Assay for human Thyroid hormone Receptor beta (TRb) (AID 2283840);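 further: actives raise reporter mRNA so potency reflects agonist-like gain of signal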
# Sequence of human Thyroid hormone Receptor beta (TRb), THRB (gene 7068) (P10828 whole entry, looked up, the tested form may be a part): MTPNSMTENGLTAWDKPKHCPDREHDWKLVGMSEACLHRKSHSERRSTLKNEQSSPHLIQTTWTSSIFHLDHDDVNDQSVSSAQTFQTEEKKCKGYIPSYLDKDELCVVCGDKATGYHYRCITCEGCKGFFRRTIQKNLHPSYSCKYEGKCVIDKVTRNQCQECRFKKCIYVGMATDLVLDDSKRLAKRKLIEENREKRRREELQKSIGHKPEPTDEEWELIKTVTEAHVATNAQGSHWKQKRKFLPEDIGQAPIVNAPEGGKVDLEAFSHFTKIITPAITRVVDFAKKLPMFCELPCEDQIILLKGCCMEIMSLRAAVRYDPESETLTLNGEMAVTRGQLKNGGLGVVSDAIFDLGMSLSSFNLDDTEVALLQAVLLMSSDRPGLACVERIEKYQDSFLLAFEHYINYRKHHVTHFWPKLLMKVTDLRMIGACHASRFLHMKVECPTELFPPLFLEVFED
# Outline: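 In this cell-based multiplex, HepG2 liver cells carrying transfected GAL4-UAS reporter constructs are exposed to chemical for 24 hours, then reporter transcripts are measured by RT-PCR with capillary electrophoresis, scored as gain of signal against DMSO.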
# [8] = target: zebrafish Thyroid Hormone Receptor alpha (TRa), thraa (gene 30670) (UniProt Q98867); assay: ATG_zfTRa_XSP2: Attagene TRANS-FACTORIAL Multi-Species (XSP1) HepG2 Assay for zebrafish Thyroid Hormone Receptor alpha (TRa) (AID 2283832);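 further: actives raise zebrafish TRa-Gal4 reporter transcript above DMSO baseline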
# Sequence of zebrafish Thyroid Hormone Receptor alpha (TRa), thraa (gene 30670) (Q98867 whole entry, looked up, the tested form may be a part): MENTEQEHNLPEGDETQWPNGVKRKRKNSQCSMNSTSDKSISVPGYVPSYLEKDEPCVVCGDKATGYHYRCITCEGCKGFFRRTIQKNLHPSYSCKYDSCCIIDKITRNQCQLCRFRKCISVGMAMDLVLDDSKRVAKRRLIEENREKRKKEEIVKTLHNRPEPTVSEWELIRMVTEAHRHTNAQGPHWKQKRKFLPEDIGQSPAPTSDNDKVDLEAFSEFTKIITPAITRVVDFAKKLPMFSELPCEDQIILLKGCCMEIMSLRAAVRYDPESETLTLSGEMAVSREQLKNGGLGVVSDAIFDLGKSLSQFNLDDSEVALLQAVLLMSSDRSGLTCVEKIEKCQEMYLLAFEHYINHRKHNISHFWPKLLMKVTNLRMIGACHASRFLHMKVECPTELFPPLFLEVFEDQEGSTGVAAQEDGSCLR
# Outline: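 Transient transfection of human HepG2 with GAL4-UAS reporter units, then 24 h chemical treatment. RNA isolated, reverse-transcribed, PCR-amplified, FAM-labelled, HpaI-digested and run on capillary electrophoresis. Gain-of-signal relative to DMSO.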
# [9] = test system: turtle Thyroid Hormone Receptor, alpha (TRa), gene 101949057; assay: ATG_trTRa_XSP2: Attagene TRANS-FACTORIAL Multi-Species (XSP1) HepG2 Assay for turtle Thyroid Hormone Receptor, alpha (TRa) (AID 2283834);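 further: hits raise reporter mRNA over the DMSO baseline so AC50 marks activators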
# Outline: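 Gain-of-signal reporter transcription measured in transiently transfected HepG2 at 24 h post-dose. Fluorescent RT-PCR products were resolved by capillary electrophoresis and compared with DMSO vehicle.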
# [10] = ATG_M_61_XSP2: Attagene TRANS-FACTORIAL Multi-Species (XSP2) HepG2 Assay for M61 Transcription Factor (Internal Marker) (AID 2283835; active means hit-call score of the fitted dose curve at least 0.9, where 1 is the maximum; inactive means score below 0.9;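 further: reporter mRNA of an internal background marker read by RT-PCR and capillary electrophoresis; active means a rise in signal above the DMSO baseline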)
# Outline: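 First, HepG2 cells are transfected with reporter units under GAL4-UAS control. Next, chemicals are applied for 24 h. Then total RNA is reverse-transcribed, amplified, fluorescently labelled and sized by capillary electrophoresis, with gain of signal scored against DMSO.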
# [11] = target: frog Thyroid hormone Receptor alpha (TRa), thra-a (gene 397942) (UniProt P15204); assay: ATG_frTRa_XSP2: Attagene TRANS-FACTORIAL Multi-Species (XSP2) HepG2 Assay for frog Thyroid hormone Receptor alpha (TRa) (AID 2283839)
# Sequence of frog Thyroid hormone Receptor alpha (TRa), thra-a (gene 397942) (P15204 whole entry, looked up, the tested form may be a part): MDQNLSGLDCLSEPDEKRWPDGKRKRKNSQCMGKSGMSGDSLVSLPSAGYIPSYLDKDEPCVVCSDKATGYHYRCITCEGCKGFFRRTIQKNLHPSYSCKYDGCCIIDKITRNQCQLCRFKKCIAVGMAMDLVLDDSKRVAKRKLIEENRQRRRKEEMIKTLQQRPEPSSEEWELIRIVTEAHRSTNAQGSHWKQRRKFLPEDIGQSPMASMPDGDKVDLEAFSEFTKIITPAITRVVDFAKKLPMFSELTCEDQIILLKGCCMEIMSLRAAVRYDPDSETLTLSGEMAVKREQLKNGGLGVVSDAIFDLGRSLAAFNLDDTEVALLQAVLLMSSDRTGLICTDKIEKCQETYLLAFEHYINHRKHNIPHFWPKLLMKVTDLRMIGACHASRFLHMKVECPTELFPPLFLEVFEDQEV
# Outline: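 Frog thyroid receptor alpha was tested as an exogenous NR-Gal4 fusion in transiently transfected HepG2 cells. After 24 h chemical treatment, reporter mRNA induction was quantified by RT-PCR and capillary electrophoresis, with gain-of-signal analysed relative to DMSO.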
# [12] = CEETOX_H295R_11DCORT_noMTC: CeeTox H295R High-throughput Steroidogenesis Assay for 11-Deoxycortisol (11DCORT), maximum tolerated concentration (MTC) filtered results only (AID 2283911; active means hit-call score of the fitted dose curve at least 0.9, where 1 is the maximum; inactive means score below 0.9); conditions: actives raise or lower the signal
# Outline: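 Readout is 11-deoxycortisol in culture medium by reverse-phase HPLC with MS/MS, after 48 h chemical treatment of forskolin-primed H295R cells. Values are relative to DMSO and unfiltered for cytotoxicity.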
# [13] = CEETOX_H295R_OHPREG_noMTC: CeeTox H295R High-throughput Steroidogenesis Assay for OH-Pregnenolone (OHPREG), maximum tolerated concentration (MTC) filtered results only (AID 2283912; active means hit-call score of the fitted dose curve at least 0.9, where 1 is the maximum; inactive means score below 0.9); conditions: actives raise or lower the signal
# Outline: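 Steroidogenesis in H295R cells (OECD 456, modified): after 48 h forskolin priming and 48 h chemical treatment, secreted 17alpha-hydroxypregnenolone is measured by HPLC-MS/MS. Activity is fitted in both directions against DMSO; concentrations are not filtered by MTT-based MTC.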
# [14] = CEETOX_H295R_OHPROG_noMTC: CeeTox H295R High-throughput Steroidogenesis Assay for OH-Progesterone (OHPROG), maximum tolerated concentration (MTC) filtered results only (AID 2283914; active means hit-call score of the fitted dose curve at least 0.9, where 1 is the maximum; inactive means score below 0.9); conditions: actives raise or lower the signal
# Outline: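 Forskolin 10 uM, 48 h prestim → test cmpd in DMSO (0.1% final), 48 h → medium MTBE extraction → LC-MS/MS quant of 17alpha-OH-progesterone. Bidirectional fit vs DMSO; no MTT-based MTC filtering.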
# [15] = CEETOX_H295R_CORTISOL_noMTC: CeeTox H295R High-throughput Steroidogenesis Assay for Cortisol, maximum tolerated concentration (MTC) filtered results only (AID 2283916; active means hit-call score of the fitted dose curve at least 0.9, where 1 is the maximum; inactive means score below 0.9); conditions: actives raise or lower the signal
# Outline: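 Cortisol secretion measured by LC-MS/MS after 48 h chemical treatment (final 0.1% DMSO) of forskolin-primed (10 uM, 48 h) H295R cells; gain or loss fitted relative to DMSO, without maximum-tolerated-concentration filtering.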
# [16] = CEETOX_H295R_CORTIC_noMTC: CeeTox H295R High-throughput Steroidogenesis Assay for Corticosterone (CORTIC), maximum tolerated concentration (MTC) filtered results only (AID 2283917; active means hit-call score of the fitted dose curve at least 0.9, where 1 is the maximum; inactive means score below 0.9); conditions: actives raise or lower the signal
# Outline: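 Following OECD 456 with minor changes, H295R cultures received 10 uM forskolin for 48 h, then test chemical at 0.1% DMSO for 48 h. Media steroids were extracted and measured by LC-MS/MS.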
# [17] = CEETOX_H295R_DOC_noMTC: CeeTox H295R High-throughput Steroidogenesis Assay for DOC, maximum tolerated concentration (MTC) filtered results only (AID 2283918; active means hit-call score of the fitted dose curve at least 0.9, where 1 is the maximum; inactive means score below 0.9); conditions: actives raise or lower the signal
# Outline: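 11-Deoxycorticosterone secreted by human adrenal H295R cells quantified by HPLC-MS/MS after 48 h chemical exposure (0.1% DMSO), following 48 h 10 uM forskolin prestimulation. Concentrations not filtered by MTT-derived MTC; bidirectional fitting.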
# [18] = test system: Sodium/Iodide Symporter (NIS), SLC5A5 (gene 6528); assay: CPHEA_Stoker_NIS_Inhibition_RAIU: CPHEA's Radioactive Iodide Uptake (RAIU) Assay for Sodium/Iodide Symporter (NIS) Inhibition, Stoker and Laws Labs (AID 2283841)
# Outline: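 HEK293T cells stably expressing human NIS (hNIS-HEK293T-EPA) were exposed to test chemicals at 0.001–100uM (0.5% final DMSO) with 125I at a final 329pM in HBSS/10mM HEPES pH 7.4. After 2 hours at room temperature and ice-cold washes, intracellular 125I was counted as CPM and normalized to DMSO wells.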
# [19] = CPHEA_Stoker_NIS_Cytotoxicity: Cytotoxicity Assessment for CPHEA's Radioactive Iodide Uptake (RAIU) Assay for Sodium/Iodide Symporter (NIS) Inhibition, Stoker and Laws Labs (AID 2283897)
# Outline: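 hNIS-HEK293T-EPA human kidney cells were exposed for 2 hours at room temperature to test chemicals (0.001–100uM, 0.5% final DMSO) in HEPES-buffered HBSS, pH 7.4. Viability was read as ATP content by luciferase bioluminescence, loss of signal versus DMSO.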
# [20] = CEETOX_H295R_ANDR_noMTC: CeeTox H295R High-throughput Steroidogenesis Assay for Androstenedione (ANDR), maximum tolerated concentration (MTC) filtered results only (AID 2283915; active means hit-call score of the fitted dose curve at least 0.9, where 1 is the maximum; inactive means score below 0.9); conditions: actives raise or lower the signal
# Outline: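 H295R cells, passage 10 or below, prestimulated 48 h with 10 uM forskolin, then exposed 48 h to chemical in 0.1% DMSO. Medium androstenedione extracted with MTBE, quantified by HPLC-MS/MS; concentrations not MTC-filtered; bidirectional fit versus DMSO.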
structure (smiles),measurement,setting,value
O=C(O)/C=C/c1ccccc1,outcome,[1],inactive
same,outcome,[2],inactive
same,outcome,[3],inactive
same,outcome,[4],inactive
same,outcome,[5],inactive
same,outcome,[6],inactive
same,outcome,[7],inactive
CCCCCCCCCCCCc1ccc(O)cc1,outcome,[1],inactive
same,AC50,[2],0.259 µM (active)
same,outcome,[8],inactive
same,outcome,[3],inactive
same,outcome,[9],inactive
same,outcome,[10],inactive
same,outcome,[4],inactive
same,outcome,[7],inactive
N#Cc1ccc(C2CCCc3cncn32)cc1 (stereo unspecified),outcome,[1],inactive
same,outcome,[2],inactive
same,outcome,[8],inactive
same,outcome,[3],inactive
same,outcome,[9],inactive
same,outcome,[10],inactive
same,outcome,[4],inactive
same,outcome,[5],inactive
same,outcome,[11],inactive
same,outcome,[12],inactive
same,outcome,[13],inactive
same,AC50,[14],2.31 µM (active)
same,AC50,[15],2.52 µM (active)
same,AC50,[16],1.44 µM (active)
same,AC50,[17],1.98 µM (active)
COc1ccc(C(=O)c2ccccc2)c(O)c1,AC50,[1],78.9 µM (active) and 63.2 µM (active)
same,AC50,[2],26.7 µM (active)
same,outcome,[8],inactive
same,outcome,[3],inactive
same,outcome,[9],inactive
same,outcome,[10],inactive
same,outcome,[4],inactive
same,outcome,[5],inactive
same,outcome,[6],inactive
same,outcome,[11],inactive
same,outcome,[7],inactive
same,outcome,[18],inactive
same,outcome,[19],inactive
CCCCCCCOC(=O)c1ccc(O)cc1,outcome,[18],inactive
same,outcome,[19],inactive
Cc1ccc([N+](=O)[O-])cc1N,outcome,[18],inactive
same,outcome,[19],inactive
CCCC=C(C=O)CC,outcome,[12],inactive
same,outcome,[13],inactive
same,outcome,[14],inactive
same,outcome,[15],inactive
same,outcome,[16],inactive
same,outcome,[17],inactive
Oc1ccc(-c2ccccc2)c(Cl)c1,AC50,[1],33.4 µM (active)
same,outcome,[2],inactive
same,outcome,[8],inactive
same,outcome,[3],inactive
same,outcome,[9],inactive
same,outcome,[4],inactive
same,AC50,[5],85.4 µM (active)
same,outcome,[6],inactive
same,outcome,[11],inactive
same,outcome,[7],inactive
same,outcome,[18],inactive
same,outcome,[19],inactive
N#Cc1ccc(C(c2ccc(C#N)cc2)n2cncn2)cc1,outcome,[12],inactive
same,outcome,[13],inactive
same,outcome,[14],inactive
same,outcome,[20],inactive
same,AC50,[15],4.92 µM (active)
same,outcome,[16],inactive
same,outcome,[17],inactive
c1ccc(Nc2cccc3ccccc23)cc1,AC50,[18],21.5 µM (active)
same,outcome,[19],inactive
O=C(O)c1cc(O)c2ccccc2c1O,outcome,[18],inactive
same,outcome,[19],inactive
CC(C)(C)NC(=O)[C@H]1CC[C@H]2[C@@H]3CC[C@H]4NC(=O)C=C[C@]4(C)[C@H]3CC[C@]12C,outcome,[1],inactive
same,AC50,[2],2.09 µM (active)
same,AC50,[9],25.9 µM (active)
same,outcome,[10],inactive
O=C(OCc1ccccc1)c1ccc(O)cc1,outcome,[18],inactive
same,outcome,[19],inactive
C/C=C/C=C/CCCCCCCO,outcome,[18],inactive
same,outcome,[19],inactive
C=CCOC(=O)c1ccc(C(=O)OCC=C)c(C(=O)OCC=C)c1,AC50,[18],10.2 µM (active)
same,outcome,[19],inactive
